Structures are written as SMILES. Active and inactive are the calls of the source. How the source made its calls: active means hit-call score of the fitted dose curve at least 0.9, where 1 is the maximum; inactive means score below 0.9.

A short description of one test: ATG_AP_2_CIS: Attagene CIS-FACTORIAL HepG2 Assay for human Activator Protein 2 (AP-2) (AID 2282932). Conditions: HepG2 AP-2 cis-reporter, Attagene transcription factor profiling; actives raise or lower the signal. The method in brief: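 Transiently transfected HepG2 cells are exposed to chemical for 24 h. Reporter transcripts are then measured as fluorescence following RT-PCR and capillary separation, and gain- or loss-of-signal is fitted relative to DMSO.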
`COc1ccccc1C=O`: the molecule was called inactive.

As for `O=c1cccc[nH]1`, the molecule was called inactive.

In the case of `CCCCCCCCCCCC(=O)Cl`, the result was inactive.

`CCN=C1C=CC(=C(c2ccc(N(CC)CC)cc2)c2ccc(N(CC)CC)cc2)c2ccccc21`: the AC50 (commonly the concentration giving half of the maximal activity seen) is 3.68 µM (active).

`NC(=O)C(F)(F)C(F)(F)C(F)(F)F`: the molecule was classed as inactive.

On to `CC(C)CC=C(C=O)c1ccccc1`, for which the molecule was classed as inactive.

Regarding `OCC(F)(F)C(F)(F)C(F)(F)C(F)(F)C(F)(F)C(F)(F)C(F)(F)C(F)(F)CO`, the result was inactive.

`F[Si-2](F)(F)(F)(F)F`: the molecule was called inactive.

Take `NC(=O)C(F)(F)C(F)(F)C(F)(F)C(F)F`: the outcome was inactive.

Regarding `O=C(O)C(F)(F)OC(F)(F)C(F)(F)OC(F)(F)C(F)(F)OC(F)(F)F`, the molecule was classed as inactive.

Take `CCCCC(CC)COC(=O)c1ccc(N(C)C)cc1` (centres undefined): the call was inactive.

`CCCCCCCCCCCCCC[P+](CCCC)(CCCC)CCCC`: the outcome was inactive.

For `C=CCOC(=O)CC(C)C`, the call was inactive.

On to `O=C=Nc1cccc2c(N=C=O)cccc12`, for which the outcome was inactive.

Turning to `CC(O)C#CC(C)O` (centres undefined), the molecule was called inactive.

`CCOCN(C(=O)CS(=O)(=O)O)c1c(C)cccc1CC`: the result was inactive.

Another test in a line: ATG_BRE_CIS: Attagene CIS-FACTORIAL HepG2 Assay for human Bone Morphogenetic Protein (BMP) Response Element (BRE) (AID 2282933). The following applies: HepG2 BMP response element reporter, Attagene transcription factor profiling; actives raise or lower the signal. The gist of the method: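 Gain- or loss-of-signal was derived by bidirectional fitting against DMSO controls. The signal came from reporter mRNA, measured by RT-PCR and capillary electrophoresis, in HepG2 cells transiently carrying multiple reporter units and dosed for 24 h.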
For `CCC(Cc1c(I)cc(I)c(N)c1I)C(=O)O` (centres undefined), the molecule was called inactive.

Regarding `C=C(C)CCCC`, the outcome was inactive.

`OCC(F)(F)C(F)(F)C(F)(F)C(F)(F)C(F)(F)C(F)(F)CO`: the call was inactive.

Consider `C[C@]12CC[C@H]3C(=CCc4cc(O)ccc43)[C@@H]1CCC2=O`, for which the molecule was called inactive.

On to `Oc1ccc(C2(c3ccc(O)c(C4CCCCC4)c3)CCCCC2)cc1C1CCCCC1`, for which the call was inactive.

As to `O=C(O)CCC(F)(F)C(F)(F)C(F)(F)C(F)(F)C(F)(F)C(F)(F)C(F)(F)F`, the result was inactive.

Consider `NCC(F)(F)C(F)(F)C(F)(F)C(F)(F)C(F)(F)C(F)(F)F`, for which the call was inactive.

Turning to `CC(C)C(=O)OCc1ccccc1`, the molecule was classed as inactive.

As to `CO[Si](C)(CCC(F)(F)C(F)(F)C(F)(F)C(F)(F)C(F)(F)C(F)(F)F)OC`, the result was inactive.

`CCCCCCCCCc1ccc(OCCO)cc1`: the AC50 is 7.68 µM (active).

On to `FC(F)(F)C(F)(F)C(F)(F)C(F)(F)C(F)(F)C(F)(F)C(F)(F)CCI`, for which the molecule was called inactive.

Regarding `C[Si](C)O[Si](C)C`, the molecule was classed as inactive.

As to `Cc1cnccn1`, the molecule was classed as inactive.

On to `NCC(F)(F)C(F)(F)C(F)(F)C(F)(F)C(F)(F)C(F)(F)C(F)(F)C(F)(F)F`, for which the result was inactive.

On to `OCC(F)(F)C(F)(F)C(F)(F)CO`, for which the call was inactive.

As for `CN(C)C(C)(C)CO`, the molecule was classed as inactive.

Take `Nc1cc([N+](=O)[O-])cc(Cl)c1O`: the molecule was classed as inactive.

As for `CCCCCCCCCCCCC[N+](C)(C)Cc1ccccc1`, the concentration at half-maximal activity (AC50) is 5.63 µM (active).

Take `OCCCc1cccnc1`: the call was inactive.

For the molecule `O=C(Cl)C(F)(F)C(F)(F)C(F)(F)C(F)(F)C(F)(F)C(F)(F)C(F)(F)F`, the result was inactive.

As for `Cc1cc(C)c(O)c(C(C)(C)C)c1`, the molecule was called inactive.

As to `CCC(=O)OC(C)c1ccccc1` (centres undefined), the outcome was inactive.

On to `COc1ccccc1C=O`, for which the molecule was classed as inactive.

Regarding `O=c1cccc[nH]1`, the result was inactive.

As to `CCCCCCCCCCCC(=O)Cl`, the molecule was classed as inactive.

`CCN=C1C=CC(=C(c2ccc(N(CC)CC)cc2)c2ccc(N(CC)CC)cc2)c2ccccc21`: the AC50 was 0.0688 µM (active).

As to `NC(=O)C(F)(F)C(F)(F)C(F)(F)F`, the call was inactive.

In the case of `CC(C)CC=C(C=O)c1ccccc1`, the outcome was inactive.

`OCC(F)(F)C(F)(F)C(F)(F)C(F)(F)C(F)(F)C(F)(F)C(F)(F)C(F)(F)CO`: the molecule was called inactive.

In the case of `F[Si-2](F)(F)(F)(F)F`, the call was inactive.

Take `NC(=O)C(F)(F)C(F)(F)C(F)(F)C(F)F`: the molecule was called inactive.

For the molecule `O=C(O)C(F)(F)OC(F)(F)C(F)(F)OC(F)(F)C(F)(F)OC(F)(F)F`, the molecule was called inactive.

For the molecule `CCCCC(CC)COC(=O)c1ccc(N(C)C)cc1` (centres undefined), the half-maximal activity concentration (AC50) is 46.7 µM (active).

Consider `CCCCCCCCCCCCCC[P+](CCCC)(CCCC)CCCC`, for which the AC50 was 0.745 µM (active).

For the molecule `C=CCOC(=O)CC(C)C`, the result was inactive.

Regarding `O=C=Nc1cccc2c(N=C=O)cccc12`, the molecule was classed as inactive.

Regarding `CC(O)C#CC(C)O` (centres undefined), the AC50 was 182 µM (active).

`CCOCN(C(=O)CS(=O)(=O)O)c1c(C)cccc1CC`: the outcome was inactive.

The values are drawn from PubChem BioAssay (EPA / NIEHS).
